Data reported in PubChem BioAssay (NCI).
Compounds without any hit were thinned out: in the full panel of roughly 83,000, 20% have a hit.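 Values shown are percent growth following 48 h exposure of cells in 96-well plates to a single concentration of compound; below 10 was considered active.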 Active and inactive are the calls of the source.

Experiments:
Assay in all cases: NCI-60 one-dose screen, 48 h (100 = growth as untreated, 0 = no growth, -100 = all killed)
Settings in all cases: 10 µM unless noted
HCT-15 colon = system: HCT-15 colon
HT29 colon = system: HT29 colon
SNB-75 CNS = system: SNB-75 CNS
SNB-19 CNS = system: SNB-19 CNS
PC-3 prostate = system: PC-3 prostate
SK-MEL-5 melanoma = system: SK-MEL-5 melanoma
UACC-62 melanoma = system: UACC-62 melanoma
LOX IMVI melanoma = system: LOX IMVI melanoma
SK-MEL-28 melanoma = system: SK-MEL-28 melanoma
SK-MEL-2 melanoma = system: SK-MEL-2 melanoma
EKVX NSCLC = system: EKVX NSCLC
SN12C renal = system: SN12C renal
UO-31 renal = system: UO-31 renal
TK-10 renal = system: TK-10 renal
ACHN renal = system: ACHN renal
CAKI-1 renal = system: CAKI-1 renal
CCRF-CEM leukemia = system: CCRF-CEM leukemia
MOLT-4 leukemia = system: MOLT-4 leukemia
A498 renal = system: A498 renal

Measured: growth

O=S(=O)(Nc1ccc(OC(F)F)cc1)c1ccc(-c2cnc(C3CC3)o2)cc1
inactive: HCT-15 colon 38.4% | HT29 colon 55.6% | SNB-75 CNS 42.7% | SNB-19 CNS 75.8% | PC-3 prostate 67.6% | SK-MEL-5 melanoma 57.7% | UACC-62 melanoma 44% | LOX IMVI melanoma 72% | SK-MEL-28 melanoma 85.3% | SK-MEL-2 melanoma 63.9% | EKVX NSCLC 61.7% | SN12C renal 77.5% | UO-31 renal 60.2% | TK-10 renal 102% | ACHN renal 79.4% | CAKI-1 renal 47.2% | CCRF-CEM leukemia 66.8% | MOLT-4 leukemia 50.1%

CN(C)S(=O)(=O)c1ccc(S(=O)(=O)Nc2cccc(Cl)c2N2CCCCC2)cc1
inactive: HCT-15 colon 79.9% | HT29 colon 91.8% | SNB-75 CNS 64.2% | SNB-19 CNS 84.9% | PC-3 prostate 60.3% | SK-MEL-5 melanoma 80.7% | UACC-62 melanoma 57.8% | LOX IMVI melanoma 67.4% | SK-MEL-28 melanoma 59.9% | EKVX NSCLC 68.2% | SN12C renal 83% | UO-31 renal 72.7% | TK-10 renal 102% | ACHN renal 75.3% | CAKI-1 renal 31.6% | A498 renal 103% | CCRF-CEM leukemia 75% | MOLT-4 leukemia 68.9%

CCCN1CCN(c2ccc3nc(-c4ccc5nc(-c6ccc(OCC)cc6)[nH]c5c4)[nH]c3c2)CC1
inactive: SNB-75 CNS 50.3% | SNB-19 CNS 62% | SK-MEL-5 melanoma 28.9% | UACC-62 melanoma 51.4% | SK-MEL-28 melanoma 48.4% | SK-MEL-2 melanoma 78.9% | EKVX NSCLC 59.1% | SN12C renal 61.2% | UO-31 renal 87.2% | TK-10 renal 69% | ACHN renal 34.6% | CAKI-1 renal 49.3% | A498 renal 65.6%
active: HCT-15 colon -56.5% | HT29 colon -69% | PC-3 prostate -69.5% | LOX IMVI melanoma -95% | CCRF-CEM leukemia -32.4% | MOLT-4 leukemia -0.259%

O=C(N=Nc1c(O)[nH]c2ccc(Br)cc12)c1cc(-c2ccccc2)on1
inactive: HCT-15 colon 103% | HT29 colon 97% | SNB-75 CNS 58.4% | SNB-19 CNS 102% | PC-3 prostate 100% | SK-MEL-5 melanoma 99.9% | UACC-62 melanoma 103% | SK-MEL-28 melanoma 106% | SK-MEL-2 melanoma 95.6% | EKVX NSCLC 91.3% | SN12C renal 100% | UO-31 renal 90.5% | TK-10 renal 108% | ACHN renal 103% | CAKI-1 renal 88.7% | A498 renal 77.6% | CCRF-CEM leukemia 102% | MOLT-4 leukemia 100%

CC(=O)O[C@H]1CC[C@]2(C)[C@H]3CC=C4[C@@H]5CC(C)(C)CC[C@]5(C(=O)NCCNCCN)CC[C@@]4(C)[C@]3(C)CC[C@H]2C1(C)C
active: HCT-15 colon -89.3% | HT29 colon -92.8% | SNB-19 CNS 2.09% | PC-3 prostate -44.3% | UACC-62 melanoma -21.2% | LOX IMVI melanoma -100% | SK-MEL-28 melanoma -85.6% | SN12C renal -89.9% | UO-31 renal -91.6% | TK-10 renal -79% | ACHN renal -100% | CAKI-1 renal -68.7% | CCRF-CEM leukemia -40.1% | MOLT-4 leukemia -39.9%
inactive: SNB-75 CNS 88% | SK-MEL-5 melanoma 71.4% | SK-MEL-2 melanoma 82.5% | EKVX NSCLC 28.8% | A498 renal 38.6%

Cc1nc2c3c(-c4ccccc4)c(-c4ccccc4)oc3ncn2n1
inactive: HCT-15 colon 101% | HT29 colon 95.8% | SNB-75 CNS 69.9% | SNB-19 CNS 96.6% | PC-3 prostate 91.3% | SK-MEL-5 melanoma 96.3% | UACC-62 melanoma 92.3% | LOX IMVI melanoma 90.7% | SK-MEL-28 melanoma 118% | SK-MEL-2 melanoma 101% | EKVX NSCLC 88.9% | SN12C renal 96.5% | UO-31 renal 83.9% | TK-10 renal 108% | ACHN renal 94.6% | CAKI-1 renal 88.6% | CCRF-CEM leukemia 96.7% | MOLT-4 leukemia 89.9%

COc1cc2nc(N3CCCC3)nc(NCC3CCCCC3)c2cc1OC
inactive: SNB-75 CNS 93.4% | SNB-19 CNS 82.9% | PC-3 prostate 25.1% | UACC-62 melanoma 87% | EKVX NSCLC 40.2% | SN12C renal 59.6% | UO-31 renal 42.5% | ACHN renal 16.8% | CAKI-1 renal 13.3%
active: HCT-15 colon -70.9% | HT29 colon -24.8% | SK-MEL-5 melanoma -97.7% | SK-MEL-28 melanoma -86.4% | SK-MEL-2 melanoma -43.5% | TK-10 renal -34.7% | A498 renal -3.66% | MOLT-4 leukemia -16.3%

COc1cccc(Nc2nc(SC)nc(-c3cccc([N+](=O)[O-])c3)c2C#N)c1
inactive: HCT-15 colon 79.2% | HT29 colon 78% | SNB-75 CNS 34% | SNB-19 CNS 67.2% | PC-3 prostate 71.2% | SK-MEL-5 melanoma 87.2% | UACC-62 melanoma 78.5% | LOX IMVI melanoma 64.9% | SK-MEL-28 melanoma 76.3% | SK-MEL-2 melanoma 96.3% | EKVX NSCLC 64.7% | SN12C renal 68.8% | UO-31 renal 26.7% | TK-10 renal 75.8% | ACHN renal 23.9% | CAKI-1 renal 60.1% | A498 renal 78.5% | CCRF-CEM leukemia 99.6% | MOLT-4 leukemia 98.2%

CC1=NN(c2nc(-c3ccc(Cl)cc3)c(C#N)c(N3CCOCC3)n2)C(=O)C1
inactive: HCT-15 colon 89.3% | HT29 colon 94.1% | SNB-75 CNS 56.5% | SNB-19 CNS 94.6% | PC-3 prostate 98.5% | SK-MEL-5 melanoma 94.3% | UACC-62 melanoma 13.8% | LOX IMVI melanoma 75.5% | SK-MEL-28 melanoma 33.1% | SK-MEL-2 melanoma 87.1% | EKVX NSCLC 88.8% | SN12C renal 88.5% | UO-31 renal 71.9% | TK-10 renal 117% | ACHN renal 73.6% | CAKI-1 renal 70.1% | CCRF-CEM leukemia 85.9% | MOLT-4 leukemia 92.1%

COc1ccc(-c2cc(NC(=O)Nc3ccc4ncsc4c3)no2)cc1
inactive: HCT-15 colon 96.5% | HT29 colon 97.2% | SNB-75 CNS 60.2% | SNB-19 CNS 92.9% | PC-3 prostate 92.6% | SK-MEL-5 melanoma 99.5% | UACC-62 melanoma 95.9% | LOX IMVI melanoma 102% | SK-MEL-28 melanoma 108% | SK-MEL-2 melanoma 112% | EKVX NSCLC 95.9% | SN12C renal 96.3% | UO-31 renal 106% | TK-10 renal 104% | ACHN renal 99.6% | CAKI-1 renal 91% | A498 renal 100% | CCRF-CEM leukemia 106% | MOLT-4 leukemia 96.1%

Cc1oc(-c2ccc(Cl)cc2Cl)cc1C(=O)Nc1nccs1
inactive: HCT-15 colon 85.6% | HT29 colon 86.6% | SNB-75 CNS 84.4% | SNB-19 CNS 98.8% | PC-3 prostate 96.6% | SK-MEL-5 melanoma 97.1% | UACC-62 melanoma 91.7% | LOX IMVI melanoma 79.1% | SK-MEL-28 melanoma 105% | SK-MEL-2 melanoma 102% | EKVX NSCLC 70.7% | SN12C renal 78.3% | UO-31 renal 82% | TK-10 renal 103% | ACHN renal 62.5% | CAKI-1 renal 78.1% | A498 renal 102% | CCRF-CEM leukemia 89% | MOLT-4 leukemia 94%

Cc1ccc(NS(=O)(=O)c2ccc(-c3cnc(C4CC4)o3)cc2)cc1C
inactive: HCT-15 colon 19.5% | SNB-19 CNS 46.8% | PC-3 prostate 22.7% | UACC-62 melanoma 24.1% | LOX IMVI melanoma 39.4% | SK-MEL-28 melanoma 66% | SK-MEL-2 melanoma 38.5% | EKVX NSCLC 27% | SN12C renal 43.6% | UO-31 renal 38.5% | TK-10 renal 44% | ACHN renal 40.7% | CAKI-1 renal 27.2% | CCRF-CEM leukemia 23.5% | MOLT-4 leukemia 30.1%
active: HT29 colon -10.4% | SNB-75 CNS -7.43% | SK-MEL-5 melanoma -3.9%

O=C(/C=C/c1cccc([N+](=O)[O-])c1)c1ccc(O)c(CN2CCN(c3cc4c(cc3F)c(=O)c(C(=O)O)cn4C3CC3)CC2)c1
active: HCT-15 colon -40.1% | HT29 colon -23.6% | LOX IMVI melanoma -93.5% | UO-31 renal -29.7% | ACHN renal 8.06% | CCRF-CEM leukemia 0.194% | MOLT-4 leukemia 2.37%
inactive: SNB-75 CNS 31.1% | SNB-19 CNS 47.2% | PC-3 prostate 18.4% | SK-MEL-5 melanoma 46.1% | UACC-62 melanoma 53% | SK-MEL-28 melanoma 46.4% | SK-MEL-2 melanoma 88.3% | EKVX NSCLC 52.8% | SN12C renal 32.5% | TK-10 renal 34.5% | CAKI-1 renal 42.3% | A498 renal 97.2%

O=C1NC(=S)N[C@H]1CC(=O)n1cnc2ccccc21
inactive: HCT-15 colon 99.1% | HT29 colon 111% | SNB-75 CNS 69.7% | SNB-19 CNS 102% | PC-3 prostate 101% | SK-MEL-5 melanoma 99.1% | UACC-62 melanoma 93.4% | LOX IMVI melanoma 88.5% | SK-MEL-28 melanoma 111% | EKVX NSCLC 90.5% | SN12C renal 95.4% | UO-31 renal 75.5% | TK-10 renal 112% | ACHN renal 95.3% | CAKI-1 renal 88.7% | A498 renal 80.3% | CCRF-CEM leukemia 112% | MOLT-4 leukemia 108%

COc1ccc(-c2nc3ccc(-c4nc5ccc(N6CCN(C)CC6)cc5[nH]4)cc3[nH]2)cc1OC
inactive: HCT-15 colon 91% | HT29 colon 49.4% | SNB-75 CNS 54% | SNB-19 CNS 90.3% | PC-3 prostate 62.8% | SK-MEL-5 melanoma 26.3% | UACC-62 melanoma 19.2% | LOX IMVI melanoma 43.9% | SK-MEL-28 melanoma 39% | SK-MEL-2 melanoma 45% | EKVX NSCLC 85.4% | SN12C renal 71.1% | UO-31 renal 99.4% | TK-10 renal 84.3% | ACHN renal 100% | CAKI-1 renal 71.9% | A498 renal 76.6% | CCRF-CEM leukemia 51.7% | MOLT-4 leukemia 61.1%

CSc1nc(NCCO)c(C#N)c(-c2cccc([N+](=O)[O-])c2)n1
inactive: HCT-15 colon 98.7% | HT29 colon 112% | SNB-75 CNS 72.8% | SNB-19 CNS 90.7% | PC-3 prostate 94.7% | SK-MEL-5 melanoma 97.2% | UACC-62 melanoma 87% | LOX IMVI melanoma 91.6% | SK-MEL-28 melanoma 112% | SK-MEL-2 melanoma 113% | EKVX NSCLC 88.9% | SN12C renal 90.4% | UO-31 renal 73.2% | TK-10 renal 120% | ACHN renal 93% | CAKI-1 renal 83.9% | A498 renal 72.6% | CCRF-CEM leukemia 99.1% | MOLT-4 leukemia 99%
